Results as given in the supplement of paper PMC6555819.

Columns and labels:
Assay in all cases: PBM binding z-score (relative to random genomic background probes); higher = stronger binding; sequences stand for … in GC…GCGATTGACAGCGTAGAATGAAGG
[1] = tested on: FXR:RXRa (NR concentration 270 nM, RXRa partner concentration 90 nM)
In short: (§1)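 For binding z-scores, the reference was random background probes on custom Agilent 4×180K protein-binding microarrays. These arrays were incubated 1 h with ligand-free nuclear receptor dimers in PBS pH 7.4, 2% milk, 0.02% Triton X-100, 1 mM DTT, 0.2 mg/mL BSA and 0.4 mg/ml salmon testes DNA. Fluorescence was scanned after antibody detection of each partner (one per run) and regression-normalized.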

[2] = tested on: LXRa:RXRa (NR concentration 270 nM, RXRa partner concentration 90 nM)
In short: as §1

[3] = tested on: LXRa homodimer (NR concentration 270 nM)
In short: as §1

[4] = tested on: LXRb:RXRa (NR concentration 270 nM, RXRa partner concentration 90 nM)
In short: as §1

[5] = tested on: LXRb homodimer (NR concentration 270 nM)
In short: as §1

[6] = tested on: PPARa:RXRa (NR concentration 270 nM, RXRa partner concentration 90 nM)
In short: as §1

[7] = tested on: PPARg:RXRa (NR concentration 180 nM, RXRa partner concentration 90 nM)
In short: as §1

[8] = tested on: PPARg:RXRa 270nM:90nM, anti-RXR (NR concentration 270 nM, RXRa partner concentration 90 nM)
In short: as §1

[9] = tested on: PPARg:RXRa 30nM:10nM, anti-RXR (NR concentration 30 nM, RXRa partner concentration 10 nM)
In short: as §1

[10] = tested on: PPARg:RXRa 90nM:30nM, anti-RXR (NR concentration 90 nM, RXRa partner concentration 30 nM)
In short: as §1

[11] = tested on: PPARg:RXRa DBDmut IVT, anti-RXR (DBD mutation: RXRa K156A/R161A, NR concentration 270 nM, RXRa partner concentration 90 nM)
In short: as §1

[12] = tested on: PPARg:RXRa IVT, anti-PPARg (NR concentration 270 nM, RXRa partner concentration 90 nM)
In short: as §1

[13] = tested on: PPARg DBDmut:RXRa IVT, anti-PPARg (DBD mutation: PPARg1 K132A/R137A, NR concentration 270 nM, RXRa partner concentration 90 nM)
In short: as §1

[14] = tested on: PPARg DBDmut IVT, anti-PPARg (DBD mutation: PPARg1 K132A/R137A, NR concentration 270 nM)
In short: as §1

[15] = tested on: PPARg homodimer (NR concentration 180 nM)
In short: as §1

[16] = tested on: PXR:RXRa (NR concentration 270 nM, RXRa partner concentration 90 nM)
In short: as §1

[17] = tested on: PXR homodimer (NR concentration 270 nM)
In short: as §1

[18] = tested on: RARa:RXR (NR concentration 270 nM, RXRa partner concentration 90 nM)
In short: as §1

[19] = tested on: RARa homodimer (NR concentration 270 nM)
In short: as §1

[20] = tested on: RARb:RXRa (NR concentration 270 nM, RXRa partner concentration 90 nM)
In short: as §1

Sequence	PBM binding z-score [1]	PBM binding z-score [2]	PBM binding z-score [3]	PBM binding z-score [4]	PBM binding z-score [5]	PBM binding z-score [6]	PBM binding z-score [7]	PBM binding z-score [8]	PBM binding z-score [9]	PBM binding z-score [10]	PBM binding z-score [11]	PBM binding z-score [12]	PBM binding z-score [13]	PBM binding z-score [14]	PBM binding z-score [15]	PBM binding z-score [16]	PBM binding z-score [17]	PBM binding z-score [18]	PBM binding z-score [19]	PBM binding z-score [20]
TTTTGTAGATCAGCAGGTTAAGAAAGCTGGCCAA	-0.421	-0.315	-0.236	0.141	-0.319	0.634	-0.106	0.922	0.508	0.797	0.508	1.04	-0.105	0.632	0.357	0.0195	-0.117	0.084	0.0423	0.0903
GCTGCTAGGTCAACTGATGGTCAGATAAAGCTCG	4.47	3.11	0.48	2.43	0.348	3.87	3.29	3.18	0.958	2.4	4.95	4.14	-0.121	0.186	2.79	1.8	-0.238	3.42	-0.022	4.22
GGAACAAGGGCAAAGTTGATAGCATCTGTCGACG	0.623	0.618	-0.274	0.612	-0.0187	3.56	5.8	6.3	5.66	6.8	2.8	3.73	0.621	-0.078	0.637	0.784	0.0632	0.948	0.248	2.42
CGAACTAGGTCATTGCCAGGACAGTGAATAGTAA	3.98	2.75	0.491	1.6	-0.019	4.39	6.96	6.06	3.25	5.51	8.25	7.95	1.34	0.503	1.04	1.4	0.261	1.87	0.423	3.44
TATGCTAGGTCAGTTGGTCAGCTAACGAGCTGCC	0.676	1.92	0.835	0.423	1.02	1.46	1.17	1.26	0.0933	0.733	1.61	2.75	1.5	0.759	0.0439	0.247	-0.553	0.47	-0.649	3.04
AGAACGAGGGCAATCAGTTGATAGCACGGGTGGC	0.397	0.342	-0.0973	0.0776	0.0962	1.68	1.44	1.15	0.168	0.658	3.4	3.01	0.487	-0.148	-0.207	1.03	1.55	0.384	-0.0136	2.09
CATACTAGGTCAAGAGGTCAAAGTCCGCTTCCCG	7.24	6.42	7.38	5.6	2.49	6.35	8.96	7.68	5.59	7.65	7.37	7.69	4.46	2.98	5.59	6.4	2.53	7.53	3.07	5.67
GGAACGAGGACAAAGTTGATAGCATCTGTCGACG	-0.0589	-0.208	-0.722	-0.455	-0.842	2.4	4.11	5.44	3.91	5.14	1.35	1.44	-0.283	-0.95	-0.0718	-0.043	-0.312	0.0802	0.0714	0.942
ACTATTGGTTGAGACGAGGGCAACCGATAGGTTG	0.496	0.289	-0.00418	0.08	0.0327	0.62	0.556	0.157	0.062	0.367	-0.0898	0.516	0.379	0.283	0.821	1.5	0.199	1.1	0.274	1.07
ACAGACAGGTGAGTGATGGTAACTCAGCTGGACG	0.332	0.668	-0.354	-0.409	-0.477	-0.213	0.554	-0.115	-0.0308	-0.212	0.622	0.347	-0.278	-0.268	0.364	-0.415	-0.0348	-0.241	0.249	0.377
ATATGTAGGTTACATTCGGGTCATTCAGGCTATG	2.91	4.73	1.76	3.19	1.04	4.3	5.53	5.07	2.31	4.62	7.46	7.26	5.28	2.88	2.4	3.85	3.72	3.65	1.02	2.32
CCTTACGGGTCACTCCAGGTTAGAGCATCGGAGT	4.5	6.91	0.78	4.42	0.148	4.23	3.19	3.7	0.828	2.54	2.67	3.37	-0.182	-0.0184	1.58	4.28	0.36	3.52	0.0194	3.64
CCTATTAGTTGACCATAAGGGAAACCGAAGCTCG	0.0135	0.118	0.818	0.349	0.904	0.126	0.419	0.639	0.332	0.381	0.672	0.217	0.925	1.02	2.22	0.326	0.761	0.517	2.53	0.497
CAGCCTAGGTCAGGGCTAGTATAGGAGGAACGTT	1.42	0.697	-0.359	0.186	-1.36	1.99	0.77	0.899	-0.0707	0.264	1.32	1.55	-1.23	-0.952	0.47	0.176	-0.363	1.08	-0.159	3.41
